The nature of assay [1]: nuclear p53 accumulation, HPV+ cells – imaging, p53-positive nuclei imaging, 24 h, 48 h (AID 1508601). To be noted: 24/48 h.
In assay [2] the target is Cellular tumor antigen p53 (Homo sapiens) (UniProt P04637). The assay is described as above. Conditions: 24/48 h, stronger effect = higher value.
Where [3] appears, read: measured here: cell number at 24 h, concentration not given here.
Setting [4] is: measured here: cell number at 48 h, concentration not given here.
The mark [5] stands for this setting: measured here: p53 positive nuclei at 24 h, concentration not given here.
The mark [6] stands for this setting: measured here: cell number at 24 h, Library stock concentration: 80 uM.
Setting [7] is: measured here: cell number at 24 h, Library stock concentration: 400 uM.
Where [8] appears, read: measured here: cell number at 24 h, Library stock concentration: 2 mM.
[9] abbreviates: measured here: cell number at 24 h, Library stock concentration: 3.33 mM.
[10] abbreviates: measured here: cell number at 24 h, Library stock concentration: 10 mM.
The mark [11] stands for this setting: measured here: cell number at 48 h, Library stock concentration: 80 uM.
[12] abbreviates: measured here: cell number at 48 h, Library stock concentration: 400 uM.
Where [13] appears, read: measured here: cell number at 48 h, Library stock concentration: 2 mM.
Where [14] appears, read: measured here: cell number at 48 h, Library stock concentration: 3.33 mM.
[15] abbreviates: measured here: cell number at 48 h, Library stock concentration: 10 mM.
Where [16] appears, read: Library stock concentration: 80 uM.
Setting [17] is: Library stock concentration: 400 uM.
Setting [18] is: Library stock concentration: 2 mM.
The mark [19] stands for this setting: Library stock concentration: 3.33 mM.
The mark [20] stands for this setting: Library stock concentration: 10 mM.
Where [21] appears, read: measured here: p53 positive nuclei at 24 h, Library stock concentration: 80 uM.
The mark [22] stands for this setting: measured here: p53 positive nuclei at 24 h, Library stock concentration: 400 uM.
The mark [23] stands for this setting: measured here: p53 positive nuclei at 24 h, Library stock concentration: 2 mM.
[24] abbreviates: measured here: p53 positive nuclei at 24 h, Library stock concentration: 3.33 mM.
The mark [25] stands for this setting: measured here: p53 positive nuclei at 24 h, Library stock concentration: 10 mM.
Where [26] appears, read: measured here: cell number at 24 h, Library stock concentration: 46 uM.
The mark [27] stands for this setting: measured here: cell number at 24 h, Library stock concentration: 278 uM.
The mark [28] stands for this setting: measured here: cell number at 24 h, Library stock concentration: 1.67 mM.
Setting [29] is: measured here: cell number at 48 h, Library stock concentration: 46 uM.
Setting [30] is: measured here: cell number at 48 h, Library stock concentration: 278 uM.
Where [31] appears, read: measured here: cell number at 48 h, Library stock concentration: 1.67 mM.
Setting [32] is: Library stock concentration: 46 uM.
Where [33] appears, read: Library stock concentration: 278 uM.
[34] abbreviates: Library stock concentration: 1.67 mM.
Setting [35] is: measured here: p53 positive nuclei at 24 h, Library stock concentration: 46 uM.
Setting [36] is: measured here: p53 positive nuclei at 24 h, Library stock concentration: 278 uM.
[37] abbreviates: measured here: p53 positive nuclei at 24 h, Library stock concentration: 1.67 mM.

Structures are written as SMILES. Hit rate of the full screen: of about 5,700 compounds, about 85 (1%) were called active. Cut-off read from the data, not from the text of the source: active = p53-positive nuclei above about 36% (passing the limit was not always enough); inactive = the rest. This excerpt belongs to a sample that is enriched for actives.

Cellular tumor antigen p53 (Homo sapiens), sequence (P04637 whole entry, looked up): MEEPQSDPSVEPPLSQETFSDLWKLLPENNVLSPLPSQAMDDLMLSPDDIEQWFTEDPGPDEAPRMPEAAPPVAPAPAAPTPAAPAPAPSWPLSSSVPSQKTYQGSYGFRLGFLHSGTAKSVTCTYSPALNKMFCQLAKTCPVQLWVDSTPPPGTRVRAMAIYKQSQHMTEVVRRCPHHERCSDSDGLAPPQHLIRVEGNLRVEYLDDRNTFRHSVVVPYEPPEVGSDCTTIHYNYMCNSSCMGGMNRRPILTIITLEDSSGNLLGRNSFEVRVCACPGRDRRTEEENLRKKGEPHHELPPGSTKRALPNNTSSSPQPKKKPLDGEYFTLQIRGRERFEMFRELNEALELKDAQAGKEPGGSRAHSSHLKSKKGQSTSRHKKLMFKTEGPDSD

On to `CCCCC[C@H](O)/C=C/[C@@H]1[C@@H](C/C=C\CCCC(=O)NCC)[C@@H](O)C[C@H]1O`, for which the figures for the nuclei count, normalised in assay [1] (setting [3]) and in assay [1] (setting [4]) were 106% and 102%, respectively. For the same molecule, the results for the p53-positive nuclei, normalised in assay [2] (concentration not given here) and in assay [2] (setting [5]) were 0.015% (inactive) and -0.0692%, respectively.
Regarding `O=C(/C=C/c1cccc(C(=O)NO)c1)NO`, the nuclei count, normalised worked out at 114% in assay [1] (setting [3]) and 107% in assay [1] (setting [4]). Besides, the p53-positive nuclei, normalised is 0.114% (inactive) in assay [2] (concentration not given here) and 0.124% in assay [2] (setting [5]).
Turning to `O=C(C=Cc1cccc(S(=O)(=O)Nc2ccccc2)c1)NO`, the nuclei count, normalised was 108% in assay [1] (setting [6]); 107% in assay [1] (setting [7]); 94.6% in assay [1] (setting [8]); 58% in assay [1] (setting [9]); 52.5% in assay [1] (setting [10]); 101% in assay [1] (setting [11]). Moreover, the nuclei count, normalised in assay [1] (setting [12]) was determined as 95.8%; in assay [1] (setting [13]), 77.3%; in assay [1] (setting [14]), 40.2%; in assay [1] (setting [15]), 30.4%. The p53-positive nuclei, normalised is 3.46% (inactive) in assay [2] (setting [16]); 0.535% (inactive) in assay [2] (setting [17]); 5.33% (inactive) in assay [2] (setting [18]); 46% (active) in assay [2] (setting [19]); 76% (active) in assay [2] (setting [20]); 0.856% in assay [2] (setting [21]). Further, the p53-positive nuclei, normalised in assay [2] (setting [22]) was determined as 1.2%; in assay [2] (setting [23]), 10.1%; in assay [2] (setting [24]), 51%; in assay [2] (setting [25]) it was 64.7%.
With `O=S(=O)(NO)c1ccccc1`, the nuclei count, normalised amounted to 71.3% in assay [1] (setting [3]) and 77% in assay [1] (setting [4]). The p53-positive nuclei, normalised in assay [2] (concentration not given here) was 0.0111% (inactive); in assay [2] (setting [5]), -0.0732%.
With `CCCCCCCCc1cccc(NC(=O)C(N)COP(=O)(O)O)c1` (configuration not stated), the nuclei count, normalised in assay [1] (setting [26]) is 114%; in assay [1] (setting [27]) it was 118%; in assay [1] (setting [28]) it was 113%; in assay [1] (setting [10]), 108%; in assay [1] (setting [29]), 110%; in assay [1] (setting [30]), 108%. In addition, the nuclei count, normalised in assay [1] (setting [31]) amounted to 107%; in assay [1] (setting [15]), 101%. Moreover, the p53-positive nuclei, normalised in assay [2] (setting [32]) is -0.108% (inactive); in assay [2] (setting [33]), 0.0439% (inactive); in assay [2] (setting [34]), -0.101% (inactive); in assay [2] (setting [20]) it was -0.166% (inactive); in assay [2] (setting [35]), 0.0125%; in assay [2] (setting [36]), -0.0546%. Also, the values for the p53-positive nuclei, normalised in assay [2] (setting [37]) and in assay [2] (setting [25]) were -0.0401% and -0.218%, respectively.
On to `CCCCCCCCCCCCCCCCCCCC(=O)NCCO`, for which the nuclei count, normalised in assay [1] (setting [3]) was 110%; in assay [1] (setting [4]), 108%. Also, the p53-positive nuclei, normalised was -0.151% (inactive) in assay [2] (concentration not given here) and -0.0865% in assay [2] (setting [5]).
As to `CCCCc1nc2cc(C=CC(=O)NO)ccc2n1CCN(CC)CC`, the nuclei count, normalised in assay [1] (setting [6]) amounted to 95.3%; in assay [1] (setting [7]) it was 95.2%; in assay [1] (setting [8]), 78.6%; in assay [1] (setting [9]), 52.6%; in assay [1] (setting [10]), 51%; in assay [1] (setting [11]), 90.2%. In addition, the nuclei count, normalised in assay [1] (setting [12]) came out at 86.3%; in assay [1] (setting [13]), 62.7%; in assay [1] (setting [14]) it was 28.6%; in assay [1] (setting [15]), 28.2%. The p53-positive nuclei, normalised in assay [2] (setting [16]) is 1.67% (inactive); in assay [2] (setting [17]), 3.58% (inactive); in assay [2] (setting [18]), 17.7% (inactive); in assay [2] (setting [19]), 87.1% (active); in assay [2] (setting [20]) it was 84.9% (active); in assay [2] (setting [21]), 5.63%. The p53-positive nuclei, normalised in assay [2] (setting [22]) was 7.57%; in assay [2] (setting [23]) it was 33.7%; in assay [2] (setting [24]) it was 71.3%; in assay [2] (setting [25]), 79.8%.
Consider `CCCCCc1ccc(C=CC(=O)Nc2ccccc2C(=O)O)cc1`, for which the nuclei count, normalised in assay [1] (setting [26]) was 113%; in assay [1] (setting [27]), 109%; in assay [1] (setting [28]), 111%; in assay [1] (setting [10]), 109%; in assay [1] (setting [29]) it was 113%; in assay [1] (setting [30]), 110%. Also, the nuclei count, normalised was 110% in assay [1] (setting [31]) and 106% in assay [1] (setting [15]). Further, the p53-positive nuclei, normalised was -0.18% (inactive) in assay [2] (setting [32]); -0.17% (inactive) in assay [2] (setting [33]); -0.244% (inactive) in assay [2] (setting [34]); -0.204% (inactive) in assay [2] (setting [20]); -0.087% in assay [2] (setting [35]); -0.151% in assay [2] (setting [36]). In addition, the p53-positive nuclei, normalised is -0.151% in assay [2] (setting [37]) and -0.0182% in assay [2] (setting [25]).
Take `COc1ccc(CNCC2COCCO2)cc1OC` (configuration not stated): the values for the nuclei count, normalised in assay [1] (setting [3]) and in assay [1] (setting [4]) were 101% and 103%, respectively. For the same molecule, the p53-positive nuclei, normalised was 0.0897% (inactive) in assay [2] (concentration not given here) and 0.164% in assay [2] (setting [5]).
For the molecule `O=C(NOCC(O)CO)c1ccc(F)c(F)c1Nc1ccc(I)cc1F` (configuration not stated), the nuclei count, normalised in assay [1] (setting [6]) turned out to be 110%; in assay [1] (setting [7]), 101%; in assay [1] (setting [8]) it was 91.9%; in assay [1] (setting [9]) it was 96.8%; in assay [1] (setting [10]), 99.9%; in assay [1] (setting [11]), 106%. In addition, the nuclei count, normalised was 104% in assay [1] (setting [12]), 95.8% in assay [1] (setting [13]), 97.9% in assay [1] (setting [14]) and 95.8% in assay [1] (setting [15]). The p53-positive nuclei, normalised in assay [2] (setting [16]) was -0.174% (inactive); in assay [2] (setting [17]), -0.189% (inactive); in assay [2] (setting [18]), 0.0424% (inactive); in assay [2] (setting [19]), -0.685% (inactive); in assay [2] (setting [20]), 0.268% (inactive); in assay [2] (setting [21]), 0.00674%. For the same molecule, the p53-positive nuclei, normalised in assay [2] (setting [22]) is 0.0842%; in assay [2] (setting [23]) it was -0.07%; in assay [2] (setting [24]), -0.375%; in assay [2] (setting [25]), 0.0144%.

Source of the values: PubChem BioAssay AID1508601 (ICCB-Longwood Screening Facility, Harvard Medical School, 2020).
